This note sets out measurements from PubChem BioAssay (Tox21).

“And” between values parts separate entries of the source, which are not always exact repeats. Equal values may be shown once. Inconclusive results are not listed. Where a call stands in place of a potency, no number is given. Where a structure was tested more than once in an assay, its records may differ in their call. The source made the active and inactive calls. The call rests on the fitted dose curve.
Potency means the concentration at half of the fitted maximal effect.

This experiment can be described thus: qHTS assay to identify small molecule antagonists of the estrogen receptor alpha (ER-alpha) signaling pathway using the BG1 cell line (AID 743080).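 Further: BG1 cells stimulated with 17beta-estradiol alongside compound; nearly all actives have a fitted effect of over 25% in size.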 As to conditions: BG1Luc4E2 ERE-luciferase antagonist mode, luminescence; series mostly up to 70.3 µM. From the text: National Center for Advancing Translational Sciences [NCATS]
NIH Chemical Genomics Center [NCGC]
U.S. Environmental Protection Agency [EPA]
National Institutes of Environmental Health Sciences [NIEHS]
National Toxicology Program [NTP]
U.S. Food and Drug Administration [FDA]
Estrogen receptor (ER), a nuclear hormone receptor, plays an important role in development, metabolic homeostasis and reproduction. Endocrine disrupting chemicals (EDCs) and their interactions with steroid hormone receptors like ER causes disruption of normal endocrine function. Therefore, it is important to understand the effect of environmental chemicals on the ER signaling pathway. To identify ER antagonists, BG1-Luc-4E2 cell line (provided by Dr. Michael Denison from University of California) has been used to screen the Tox21 10K compound library. BG1Luc4E2 cell line endogenously expresses full-length ER-alpha and is stably transfected with a plasmid containing four estrogen responsive elements (ERE) upstream of a luciferase reporter gene.
Tox21 Assay Protocol Summary:
BG1-Luc-4E2 cells were cultured in phenol red free assay medium containing 10% charcoal stripped FBS for 5 days before the assay was performed. The cells were dispensed at 4,000 cells/4 uL of assay medium per well into white wall/solid-bottom 1536-well plates using a Multidrop Combi (ThermoFisher Scientific, Waltham, MA) dispenser. The assay plates were incubated at a 37C and 5% CO2 for 24 h, and then 23 nL of compounds dissolved in DMSO, positive controls or DMSO only was transferred to the assay plate using a Pintool station (Kalypsys, San Diego, CA), followed by addition of 1 uL of 17beta-estradiol in assay medium using a Flying Reagent Dispenser (Aurora Discovery, San Diego, CA). After the plates were incubated at 37 C and 5% CO2 for 21.5 h, 1 uL of CellTiter-Fluor reagent (Promega, Madison, WI) of measuring cytotoxicity was added using Flying Reagent Dispenser (FRD) to each well. The assay plates were incubated at 37 C and 5% CO2 for additional 30 min and the fluorescence intensity was quantified by a ViewLux plate reader (PerkinElmer, Shelton, CT). For measuring luciferase reporter gene activity, 4 uL of ONE-Glo reagent (Promega) was added to each plate using an FRD and luminescence was quantified by a ViewLux plate reader after 30 min incubation at room temperature.
In general terms: In qHTS, concentration-response curves come from the screen itself.
Regarding `OC(CCl)CCl`, the Potency entry is “inactive”. Take `C=C(C)C(=O)OCCOC(=O)C(=C)C`: the Potency entry was “inactive”.

Take `Nc1ccc(Cl)cc1Cl`: the Potency result is “inactive”. Then `CC(C(=O)O)c1cccc(C(=O)c2ccccc2)c1` (stereo not given), with “inactive”. Consider `C=C(C)C1CC=C(C)CC1` (stereo not given), for which the Potency entry is “inactive”. Take `CC(C)OC(=O)C(C)(C)Oc1ccc(C(=O)c2ccc(Cl)cc2)cc1`: the Potency entry was “inactive and 61.1 µM (active)”. For the compound `CCCCOCCOCCO`, the Potency result was “inactive”. The figure for `O=C(COc1ccc(Cl)cc1)N1CCN(Cc2ccc3c(c2)OCO3)CC1` is 61.1 µM (active); for `CCC(C)(O)CCCC(C)C` (stereo not given) it is “inactive”; for `CC(CCC(=O)O)(c1ccc(O)cc1)c1ccc(O)cc1` it is “inactive”. With `CC(C)OC=O`, the Potency entry was “inactive”. With `Nc1ncnc2nc[nH]c12`, the Potency result is “inactive”. For `CC(C)OB(OC(C)C)OC(C)C`, the Potency result is “inactive”. On to `COc1ccc(OC)c(C(O)CNC(=O)CN)c1` (stereo not given), for which the Potency result was “inactive”. As to `O=C(OCc1ccccc1)c1ccccc1O`, the Potency result was “inactive”. In the case of `C[C@]12CCC(=O)C=C1CC[C@@H]1[C@@H]2C(=O)C[C@@]2(C)[C@H]1CC[C@]2(O)C(=O)CO`, the Potency result is “inactive”.

For the compound `COc1cccc2c1C(=O)c1c(O)c3c(c(O)c1C2=O)C[C@@](O)(C(=O)CO)C[C@@H]3O[C@H]1C[C@H](N)[C@H](O)[C@H](C)O1`, the Potency result was “inactive”. Take `CC(C)=CCCC(C)CCO` (stereo not given): the Potency result is “inactive”.

For the compound `CCCCC(CC)COCC1CO1` (stereo not given), the Potency result is “inactive”. As for `O=Cc1ccccc1O`, the Potency entry is “inactive”.

Take `COc1ccccc1/C=C/C=O`: the Potency entry was “inactive”. Regarding `c1ccc2sc(SSN3CCOCC3)nc2c1`, the Potency entry was “inactive”. For `Cc1c(C(N)=O)cc([N+](=O)[O-])cc1[N+](=O)[O-]`, the Potency entry is “inactive”.

For the compound `CCCCNS(=O)(=O)c1ccccc1`, the Potency result was “inactive”. For `CN1C(C(=O)Nc2ccccn2)=C(O)c2ccccc2S1(=O)=O`, the Potency result is “inactive”. The figure for `O=C(Nc1ccc(Cl)cc1)Nc1ccc(Cl)c(Cl)c1` is 13.3 µM (active) and 24.2 µM (active); for `Cc1cccc([N+](=O)[O-])c1C` it is “inactive”. Take `O=[N+]([O-])c1ccc2c(c1)Cc1ccccc1-2`: the Potency result is “inactive”. For `Nc1ccccc1N`, the Potency entry is “inactive”. For the compound `CCCc1c(OCCCCc2nn[nH]n2)ccc(C(C)=O)c1O`, the Potency result was “inactive”. On to `O=C(O)c1ccccc1Nc1cccc(C(F)(F)F)c1`, for which the Potency result was “inactive”. `c1ccc2c(c1)Oc1ccccc1S2`: the Potency result is “inactive”. In the case of `CC(=O)CC/C=C(\C)CCC=C(C)C`, the Potency result was “inactive”. As for `COC(=O)CCC(=O)OC`, the Potency result is “inactive”. `COC(=O)Nc1nc2ccc(S(=O)c3ccccc3)cc2[nH]1` (stereo not given): the Potency is 12.2 µM (active). For the compound `CC1=CCC(C(C)(C)O)CC1` (stereo not given), the Potency entry was “inactive”. On to `CCCCc1oc2ccccc2c1C(=O)c1cc(I)c(OCCN(CC)CC)c(I)c1`, for which the Potency entry was “inactive”.

Turning to `Nc1ncn([C@@H]2O[C@H](CO)[C@@H](O)[C@H]2O)c(=O)n1`, the Potency result is “inactive”. With `O=C(Nc1ccc([N+](=O)[O-])cc1Cl)c1cc(Cl)ccc1O`, the Potency was 0.841 µM (active).

`O=S(=O)(O)c1ccc(O)cc1`: the Potency result was “inactive”.
